From the supplement of paper PMC9897528

tested on: Scedosporium aurantiacum CBS 136046; test: growth inhibition relative to DMSO control (OD600); higher = more antifungal activity, active = 80 or more; extreme values may be limits of the assay; conditions: 5 µM; 72 h; 37 °C
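Note: conidia screened in RPMI 1640 medium under 5% CO2, growth read by spectrophotometer, medium with 0.5% DMSO serving as the untreated reference.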

Growth inhibition, inactive:
FC(F)(F)Oc1ccc(Nc2ccc3cccc(Cl)c3n2)cc1 25.3%
Nc1nc(N)c2c(Sc3ccccc3)cccc2n1 18%
CC(Oc1ccc(Cl)cc1Cl)C(=O)NCc1ccc2c(c1)OCO2 (stereo not drawn) 17.5%
COc1ccc2c(c1OC)C(=O)OC2C1c2c(cc3c(c2OC)OCO3)CCN1C (stereo not drawn) 14.1%
CC(=O)N1c2ccccc2NC2=C(C(=O)CC(C)(C)C2)C1c1ccc(OCc2ccccc2)cc1 (stereo not drawn) 15.4%
NC(=O)[C@@H]1CC[C@@H]2CN1C(=O)N2OS(=O)(=O)O 0%
COc1ccc(-n2cnc3cc(NCc4ccco4)ccc32)cc1 9.11%
O=C(O)c1cc(-c2ccccc2)nc2ccccc12 12.6%
CCc1ccccc1OCCN1CCCCCC1 26.2%
CCCCCc1ccc(C(=O)NCCn2cc(CCCCCc3c[nH]c(N)n3)nn2)cc1 46%
O=C(Cc1ccccc1F)Nc1nc2ccccc2[nH]1 23.9%
CCC(C)NCC(O)Cn1c2ccc(Cl)cc2c2cc(Cl)ccc21 (stereo not drawn) 25%
O=C(CCCC(F)(F)F)N1CCC(c2nc(-c3nccs3)no2)CC1 4.66%
COc1cc(C(C(=O)NC2CCCCC2)N(C(=O)Cc2c[nH]c3ccccc23)c2ccc(C(C)C)cc2)cc(OC)c1OC (stereo not drawn) 6.79%
Oc1c(C(Nc2ccccn2)c2ccccc2)ccc2cccnc12 (stereo not drawn) 35.9%
Cc1[nH]c2ccccc2c1CC(=O)N[C@@H](Cc1ccccc1)C(=O)N(C)c1ccccc1 10.7%
Nc1nc2c(ncn2COCCO)c(=O)[nH]1 11.1%
Cc1c(N)cccc1Cn1ccc(OCCc2cccs2)cc1=O 2.23%
O=C(NNC(=S)Nc1ccc(Cl)cc1)c1ccncc1 10.8%
O=P(O)(O)C(CCCc1cccc(Oc2ccccc2)c1)S(=O)(=O)O (stereo not drawn) 2.84%
COc1nc2ccc(Br)cc2cc1[C@@H](c1ccccc1)[C@@](O)(CCN(C)C)c1cccc2ccccc12 43.6%
CCc1cc(Nc2cc(=O)n(CCN3CCN(C(=O)c4ccccc4)CC3)c(=O)[nH]2)ccc1C 0%
CC(=O)NC[C@H]1CN(c2ccc(N3CCSCC3)c(F)c2)C(=O)O1 29.2%
NCC(=O)Nc1ccc(-n2nc(C(F)(F)F)cc2-c2ccc3c(ccc4ccccc43)c2)cc1 25.5%
CCOc1ccc(/C=N/NC(=O)C2CC2c2ccc(C(C)(C)C)cc2)cc1OCC (stereo not drawn) 18.4%
Cc1ncc([N+](=O)[O-])n1CC(O)CN1CCOCC1 (stereo not drawn) 31%
O=C(NC(=O)N1CCCc2ccccc21)c1cccc(Cl)c1 5.71%
CC#C[C@]1(O)CC[C@H]2[C@@H]3CCC4=CC(=O)CCC4=C3[C@@H](c3ccc(N(C)C)cc3)C[C@@]21C 11.4%
CC1(C)C[C@H]1C(=O)N/C(=C\CCCCSC[C@@H](N)C(=O)O)C(=O)O 4.68%
OCCC#Cc1nc(-c2ccc(F)cc2)c(-c2ccncc2)n1CCCc1ccccc1 13.8%
O=C(/C(=C/c1ccc(Cl)cc1Cl)n1ccnc1)c1ccc(Cl)cc1 59.4%
C[C@H]1[C@@H](c2cccc(C(F)(F)F)c2)OC(=O)N1C(=O)NCc1cncc2ccccc12 11.5%
CN(C)CCNC(=O)c1cccc2cccnc12 2.13%
CCc1oc2ccccc2c1C(=O)c1ccc(O)cc1 35.1%
Fc1ccc(-c2nc(-c3c[nH]c4ccc(Br)cc34)[nH]c2-c2ccc(F)cc2)cc1 28.1%
O=S(=O)(Nc1ccc(-n2cccc2)cc1)c1ccc(Cl)c(Cl)c1 41.8%
CC(C)/N=c1\cc2n(-c3ccc(Cl)cc3)c3ccccc3nc-2cc1Nc1ccc(Cl)cc1 24.6%
O=C1[C@H](CC[C@H](O)c2ccc(F)cc2)[C@@H](c2ccc(O)cc2)N1c1ccc(F)cc1 13.9%
